Out of some 30,000 compounds screened, about 240 (0.8%) were called active. The entries come from a sample that favours actives as a whole. A number with no mark means an inactive call.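 The calls were made as follows: active = at 10 µM dose, at least 30% inhibition, measured as corrected fluorescence normalized to stimulator and neutral control wells; inactive = the rest.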 Peptide text beside a SMILES is read from it. * marks the point of attachment. Bz = O=C(c1ccccc1)*
These compounds were tested against Protein artemis (Homo sapiens) (UniProt Q96SD1) (assay: blockers of Artemis DNA hairpin overhang cleavage – biochemical, fluorescence intensity, FAM/BHQ-1 hairpin substrate, primary screen (AID 686954)). Conditions: recombinant Artemis, quenched FAM hairpin cleavage fluorescence; at 10 µM; active compounds read high.
Protein artemis (Homo sapiens), sequence (Q96SD1 whole entry, looked up): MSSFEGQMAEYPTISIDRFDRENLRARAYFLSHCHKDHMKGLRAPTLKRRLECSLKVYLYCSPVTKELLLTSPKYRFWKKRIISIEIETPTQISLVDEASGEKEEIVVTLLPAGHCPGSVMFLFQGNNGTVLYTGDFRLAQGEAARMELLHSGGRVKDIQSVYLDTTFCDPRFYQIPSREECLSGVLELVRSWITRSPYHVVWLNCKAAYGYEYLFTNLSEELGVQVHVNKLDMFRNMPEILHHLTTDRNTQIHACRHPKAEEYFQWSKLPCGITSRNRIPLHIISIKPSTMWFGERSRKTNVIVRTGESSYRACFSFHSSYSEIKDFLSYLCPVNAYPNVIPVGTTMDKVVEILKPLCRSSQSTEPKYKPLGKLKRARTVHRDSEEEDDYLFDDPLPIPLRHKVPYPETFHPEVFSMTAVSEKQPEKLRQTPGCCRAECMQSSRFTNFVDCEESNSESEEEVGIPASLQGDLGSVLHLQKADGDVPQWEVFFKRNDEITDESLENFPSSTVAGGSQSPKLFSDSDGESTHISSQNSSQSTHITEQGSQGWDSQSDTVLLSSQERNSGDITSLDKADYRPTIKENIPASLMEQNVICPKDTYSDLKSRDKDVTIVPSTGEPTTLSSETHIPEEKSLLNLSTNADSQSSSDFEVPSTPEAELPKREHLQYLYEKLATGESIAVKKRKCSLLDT
Work on `CCCCOC(=O)Nc1sc2nc(C)cc(C)c2c1-n1cccc1` yielded an inhibition of 6.76%. With `Cc1sc(NC(=O)C2C3CCC(O3)C2C(=O)O)c(C(=O)OC(C)C)c1-c1ccc(Cl)cc1` (stereo not drawn) the inhibition was 34% (active). `COc1ccc(/C=C2/S/C(=N/N=C3\CC4CCC3(C)C4(C)C)NC2=O)cc1` (stereo not drawn) showed an inhibition of 7.63%. `COc1ccc(/C(O)=C2/C(=O)C(=O)N(CC3CCCO3)C2c2ccc(OC)c(OC)c2)cc1` (stereo not drawn) gave an inhibition of -5.65%. Work on `CCC1(C)Cc2c(sc3nc(SC)nc(N)c23)CO1` (stereo not drawn) yielded an inhibition of -3.48%. For `COCCNCCOCCOc1cccc(OC)c1`, the inhibition was -0.71%. `COc1ccc(-c2noc(-c3ccc(C)cc3)n2)cc1` was tested, and the inhibition was 0.23%. `O=C(/C=C/c1cc2c(cc1Br)OCO2)NCc1ccc(Cl)cc1` gave an inhibition of -4.49%. With `CC(C)(C)NS(=O)(=O)CC12CCC(CC1=O)C2(C)C` (stereo not drawn) the inhibition was -3.02%. `Cc1cc(N=CC2=C(O)CCCC2=O)no1` gave an inhibition of -4.13%. For `O=C(O)C1CCN1C1CCCCC1` (stereo not drawn), the inhibition was 0.02%. With `Cc1ccc2nc(SC(C)C(=O)NCc3ccco3)[nH]c2c1` (stereo not drawn) the inhibition was 4.88%. Compound `Cc1c(C(=O)NCc2ccccc2)cnn1-c1ccccc1` has an inhibition of 0.06%. `COCc1cc(C)nc2sc(C(=O)NC3CCCCC3)c(N)c12` showed an inhibition of -2.12%. `O=C(/C=C/c1ccccc1)c1ccoc1` was tested, and the inhibition was -1.46%. With `Cc1ccc(NC(=S)NC(=O)c2ccc(-c3ccccc3)cc2)c(C)c1` the inhibition was 8.05%. Work on `Cc1ccc(C(=O)Nc2c(C#N)c(C)c(C)n2Cc2ccccc2)cc1` yielded an inhibition of -5.83%. In the case of `O=C(N/N=C/c1ccc(O)c(O)c1)C1c2ccccc2Oc2ccccc21`, the inhibition is reported as 30.2% (active). Work on `O=C(Nc1ccccc1Cl)O/N=C(/c1ccccc1)c1ccccn1` yielded an inhibition of 6.79%. `O=C(COc1cc(Cl)c(Cl)cc1Cl)NC(=O)NC1CCCC1` gave an inhibition of 5.4%. In the case of `Cc1ccc(N2CCN(C3=NC(=O)/C(=C\c4cccs4)S3)CC2)cc1`, the inhibition is reported as 30.4% (active). `CCOC(=O)c1nc(Nc2ccc(C(=O)OC)cc2)c2ccccc2n1` showed an inhibition of -0.44%. `Nc1c(-c2ccc(F)cc2)cnn1C1CCS(=O)(=O)C1` (stereo not drawn) showed an inhibition of -12.3%. Compound `CSc1ccc(C#N)cc1NC(=O)c1cccc(Cl)c1` has an inhibition of -11%. `O=C(COc1ccc2oc3c(c2c1)CCCC3)Nc1ccccn1` showed an inhibition of -4.41%. Compound `COc1ccccc1NC(=O)CSc1nnc(C)n1CC1CCCO1` (stereo not drawn) has an inhibition of 2.59%. `Cc1ccc2[nH]c3c(=O)n(Cc4ccccn4)cnc3c2c1` was tested, and the inhibition was 3.97%. Compound `CCCC(C(=O)NCc1ccco1)N(C(=O)CNS(=O)(=O)c1ccccc1)C1CCCC1` (stereo not drawn) has an inhibition of 9.71%. For `O=C(N/N=C\c1ccc(-c2ccc(Cl)c(Cl)c2)o1)C(=O)N1CCCC1`, the inhibition was 10.4%. `CSc1nc(C)cc(SC(C(C)=O)C(=O)Nc2ccccc2)n1` (stereo not drawn) showed an inhibition of -3.91%. Work on `COc1cc(C(=S)N2CCOCC2)cc(OC)c1OC(=O)c1cc([N+](=O)[O-])cc([N+](=O)[O-])c1` yielded an inhibition of 5.88%. Work on `Cc1ccsc1/C=C1\SC(N2CCOCC2)=NC1=O` yielded an inhibition of -5.58%. Work on `CCN(CC)CCN1C(=O)C(=O)/C(=C(/O)c2ccccc2)C1c1ccccc1F` (stereo not drawn) yielded an inhibition of 3.66%. For `O=C1OC(c2ccc(Cl)cc2)=N/C1=C\c1cccnc1`, the inhibition was -6.03%. Compound `COCCCn1c(SCC(=O)Nc2ccccc2)nnc1-c1ccncc1` has an inhibition of -5.35%. `O=c1c2ccccc2nc2n1C(CSc1ccc(F)cc1)CN2` (stereo not drawn) showed an inhibition of -16.9%. `O=C(CN(Cc1ccccc1)C(=O)c1ccc2c(c1)OCCO2)NCc1ccc2c(c1)OCO2` was tested, and the inhibition was -2.04%. Compound `COC(=O)c1sccc1-n1cccc1C(=O)C(=O)N1CCCCC1` has an inhibition of -4.39%. `CC(=O)c1sc(NC(=O)c2cccc3ccccc23)nc1C` gave an inhibition of 5.24%. With `CC(C)NC(=O)CSc1ccccc1C(=O)NCc1ccc2c(c1)OCO2` the inhibition was -4.49%. Compound `COc1ccc(-c2nc3ccccc3n2CCC(C)C)cc1OC` has an inhibition of 7.4%. Work on `C=CCn1c(N)cc(=O)nc1SCC(=O)Nc1cccc2ccccc12` yielded an inhibition of -2.38%. For `O=C(/C=N/O)Nc1ccccc1`, the inhibition was 16.8%. In the case of `O=C1Nc2ccc(Br)cc2/C1=N/N=C/C1=C(N2CCOCC2)C(=C\c2ccccc2)/CC1`, the inhibition is reported as 30.1% (active). With `COc1cccc(-c2cc(C(=O)N/N=C/c3ccc(OC)c(COC(C)=O)c3)c3ccccc3n2)c1` the inhibition was 9.16%. `CCC(=O)NNc1cc(=O)c2c(=O)n(C)c(=O)n(C)c2[nH]1` showed an inhibition of 0.17%. `Cc1ccc(NC(=S)NC2CCCC2)cc1` was tested, and the inhibition was 1.01%. Compound `Cc1cc(C)n2nc(C(=O)NC(C)(C)C)nc2n1` has an inhibition of -8.47%. `COCCn1c(C)cc(C(=O)CSc2ncnc3sc4c(c23)CCC4)c1C` gave an inhibition of -1.83%. `CC(=O)N1Cc2ccccc2CC1C(=O)O` (stereo not drawn) showed an inhibition of -0.69%. `COc1cccc(CNc2nc3nc4c(c(=O)n3[nH]2)CCC4)c1` was tested, and the inhibition was -6.09%. With `CS(=O)(=O)n1nc(-c2ccccc2)nc1NCc1ccco1` the inhibition was -21.9%. With `Cc1cc(C)n(-c2nc(SCC(=O)N3CCCC3)c3c4c(sc3n2)CCCC4)n1` the inhibition was 40.1% (active). For `COCCCNCC(=O)Nc1sc(C)c(C)c1C(=O)OC`, the inhibition was 8.99%. Compound `CC(=O)Oc1ccc(NC(=O)CCC2CCCCC2)c(C(=O)O)c1` has an inhibition of -1.44%. `CC1CCc2c(c3ccccc3[nH]c2=O)O1` (stereo not drawn) showed an inhibition of 13.8%. Work on `CCNc1nc(N)nc(-c2cc(Cl)ccc2OC)n1` yielded an inhibition of -15.5%. `O=C(NC(Cc1ccccc1)C(=O)N1CCCC1C(=O)O)c1ccccc1` (stereo not drawn) (Bz-Phe-Pro-OH; configuration not given here) was tested, and the inhibition was 3.37%. `CCc1ccc(/C=N/NC(=O)c2ccc(OC3CCCC3)cc2)s1` showed an inhibition of 14.9%. For `CSC1=N/C(=C\C=C\c2cccs2)C(=O)S1`, the inhibition was 4.46%. With `Cc1ccc(C2NC(=S)NC3=C2N2CCC3CC2)cc1` (stereo not drawn) the inhibition was -3.09%. `CCC(=O)NC(Nc1nc2ccc(C)cc2s1)(C(=O)OC)C(F)(F)F` (stereo not drawn) showed an inhibition of -8.44%. In the case of `CCOC(=O)C1=NNC2(c3ccc(Cl)cc3)C(=O)N(c3cc(C)cc(C)c3)C(=O)C12` (stereo not drawn), the inhibition is reported as 1.03%.

Source: PubChem BioAssay AID686954 (Sanford-Burnham Center for Chemical Genomics, 2013)
